Test [1] can be described thus: liver-stage malaria parasite growth inhibition, primary screen, cell-based, HepG2, luciferase luminescence, HepG2 viability (AID 624349; in the data active means parasite load remaining mostly below about 12%, no sharp cut-off; inactive means mostly above about 10%;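 further: 100% = mean of DMSO negative control wells on the same plate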). As to conditions: P. berghei liver stage in HepG2, luciferase luminescence, concentration not given here; parasite load remaining: stronger effect = lower value; viability: measured here: HepG2 viability without parasites.
Test [2] in a line: differential killing of epithelial or mesenchymal cells, primary screen, imaging, PC-3E GFP, TEM4-18 mCherry, co-culture (AID 1345086;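 active means compounds killing one labelled cell type while sparing the other, by normalised counts and ratio limits, not self-fluorescent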;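 on all read-outs here: cells exposed to compound for 72 h before imaging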;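 on red/green cell ratio (normalised): normalised mesenchymal count divided by normalised epithelial count so high means epithelial killing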). As to conditions: imaging cell counts, at 1 µM; for red/green cell ratio (normalised): actives lie on both sides, counts scaled to control wells, 1 = unselective.
Test [3] can be described thus: growth inhibition of DIPG glioma cells, dose response, cell-based, SU-DIPG-XVII, MIPE5.0, CellTiter-Glo, qHTS (AID 1347060; cut-off not given, nearly all actives have AC50 up to about 26 µM;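 on AC50: cells exposed to compound for 48 hours before viability readout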). The conditions noted are these: SU-DIPG-XVII viability, CellTiter-Glo ATP luminescence. On the technique in general: Cellular ATP, detected with luciferase, serves as a proxy for viable cell number.
Test [4] is described as follows: viability loss in pontine glioma line – cell-based, SU-DIPG-XXV, MIPE5.0, CellTiter-Glo, qHTS, dose response (AID 1347065; cut-off not given, nearly all actives have AC50 up to about 26 µM;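 further: cells exposed to compound for 48 hours before ATP readout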). As to conditions: CellTiter-Glo ATP luminescence.
Test [5] is described as follows: JHH-DIPG-1 glioma cell viability, MIPE5.0 library, CellTiter-Glo luminescence, qHTS (AID 1347067; cut-off not given, nearly all actives have AC50 up to about 26 µM;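 further: cells exposed to compound for 48 hours before readout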). As to conditions: JHH-DIPG-1 glioma viability, CellTiter-Glo ATP luminescence.
Test [6] in a line: sensitizers of A549 cells to miR-34 induction, primary screen, imaging, A549 dox-inducible miR-34, nuclei and caspase counts (AID 1347080;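 active means compounds whose cell count with miR-34 switched on is under 0.7 times the count with it off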). As to conditions: A549 miR-34 inducible, Hoechst nuclei count, 48 h.
Test [7] in a line: survival rescue of mitochondrial mutant cells in low glucose, primary screen, MELAS cybrids, Rieske KO mouse fibroblasts, CellTiter-Glo (AID 1508586;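 active means mean z-score across replicates of 1.96 or higher in either the MELAS or the Rieske mutant cell line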;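 further: z relative to plate mean and SD of compound and empty wells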).
Test [8] in a line: viability rescue of complex I mutant cybrids, primary screen, cell-based, galactose medium, ATP luminescence (AID 1645843;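 active means z-score of at least 1.8 in each of two replicates, scored against plate mean and spread of sample wells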;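 further: positive z means more ATP and so rescue of galactose-driven cybrid death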). As to conditions: complex I mutant cybrid cells, 72 h, stronger effect = higher value.
Test [9] addresses Mitogen-activated protein kinase 7 (Homo sapiens) (UniProt Q13164). The test can be described thus: ERK5 transactivation activators in reporter cells, primary screen, cell-based, HTS (AID 1508626;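 active means luciferase signal above three times the same-plate solvent-only control wells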;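 further: luciferase driven by Gal4-ERK5 fusion binding five Gal4 sites before minimal TATA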). The conditions noted are these: HeLa Gal4-ERK5 transactivation, 18 h, at 5 µM, stronger effect = higher value.
Test [10] in a line: hESC survival regulators, cell-based (AID 493140; call rule not given here;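 further: cells exposed to compounds for four days before counting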). The conditions noted are these: human embryonic stem cell survival screen; stronger effect = higher value.
In test [11] the target is NAD(+) hydrolase SARM1 (Homo sapiens) (UniProt Q6SZW1). The test can be described thus: SARM1 TIR NADase inhibitors, cell lysate, NAD-Glo luminescence (AID 1508614;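 active means compound whose remaining NAD level is above about 45 nM, limit read from the data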). The conditions noted are these: SAM-TIR HEK293T lysate NADase, at 1 µM, stronger effect = higher value.
A short description of test [12]: ovarian cancer cell viability with rucaparib, profiling panel, oncology-focused library, rucaparib conditional (AID 1508598). As to conditions: patient-derived ovarian cancer cells, CellTiter-Glo viability, 144 h, stronger effect = lower value.
The mark [13] stands for this setting: measured here: epithelial PC-3E GFP cell survival.
Setting [14] is: measured here: mesenchymal TEM4-18 mCherry cell survival.
Setting [15] is: stronger effect = lower value, cell number ratio, induced over uninduced.
Setting [16] is: measured here: relative caspase fold change +Dox/-Dox.
Where [17] appears, read: measured here: total cells with miR-34 induction, stronger effect = lower value.
Where [18] appears, read: measured here: total cells without miR-34 induction.
Setting [19] is: MELAS cybrid survival, CellTiter-Glo 48 h, stronger effect = higher value.
Where [20] appears, read: Rieske KO mouse fibroblast survival, CellTiter-Glo 72 h.

Five compounds from PubChem BioAssay can be followed below.

Values joined by “and” are separate entries in the source; they are usually repeats but may differ in a detail not shown here. Equal entries are not always repeated. Inconclusive results are not listed. Active and inactive are the calls of the source.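 How the source made its calls, unless noted: active means normalized viability below 100% at a tested concentration; inactive means the rest.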

Usually viability stands for a read-out of living cells in per cent, often relative to untreated cells. Broadly, the AC50 is the concentration at which the activity in the assay is half-maximal.

Chain of NAD(+) hydrolase SARM1 (Homo sapiens) (Q6SZW1 whole entry, looked up): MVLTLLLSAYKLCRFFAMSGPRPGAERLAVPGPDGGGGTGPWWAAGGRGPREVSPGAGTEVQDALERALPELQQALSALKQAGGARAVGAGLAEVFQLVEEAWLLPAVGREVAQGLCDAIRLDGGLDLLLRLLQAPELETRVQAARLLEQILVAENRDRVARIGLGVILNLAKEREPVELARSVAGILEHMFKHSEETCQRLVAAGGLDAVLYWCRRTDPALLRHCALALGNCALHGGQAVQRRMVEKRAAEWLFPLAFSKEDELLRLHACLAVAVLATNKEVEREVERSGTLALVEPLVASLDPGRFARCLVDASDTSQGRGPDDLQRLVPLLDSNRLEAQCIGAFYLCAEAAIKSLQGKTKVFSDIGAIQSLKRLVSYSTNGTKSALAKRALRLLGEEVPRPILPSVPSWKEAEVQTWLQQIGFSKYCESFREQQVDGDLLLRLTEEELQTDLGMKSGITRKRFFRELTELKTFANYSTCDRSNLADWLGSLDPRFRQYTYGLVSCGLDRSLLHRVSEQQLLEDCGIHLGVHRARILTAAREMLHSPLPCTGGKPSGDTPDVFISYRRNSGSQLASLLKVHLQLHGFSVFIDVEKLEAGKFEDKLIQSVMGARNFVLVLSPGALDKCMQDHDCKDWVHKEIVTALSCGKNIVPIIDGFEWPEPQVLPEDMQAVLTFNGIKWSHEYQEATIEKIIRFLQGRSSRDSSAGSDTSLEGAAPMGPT
Chain of Mitogen-activated protein kinase 7 (Homo sapiens) (Q13164 whole entry, looked up, the tested form may be a part): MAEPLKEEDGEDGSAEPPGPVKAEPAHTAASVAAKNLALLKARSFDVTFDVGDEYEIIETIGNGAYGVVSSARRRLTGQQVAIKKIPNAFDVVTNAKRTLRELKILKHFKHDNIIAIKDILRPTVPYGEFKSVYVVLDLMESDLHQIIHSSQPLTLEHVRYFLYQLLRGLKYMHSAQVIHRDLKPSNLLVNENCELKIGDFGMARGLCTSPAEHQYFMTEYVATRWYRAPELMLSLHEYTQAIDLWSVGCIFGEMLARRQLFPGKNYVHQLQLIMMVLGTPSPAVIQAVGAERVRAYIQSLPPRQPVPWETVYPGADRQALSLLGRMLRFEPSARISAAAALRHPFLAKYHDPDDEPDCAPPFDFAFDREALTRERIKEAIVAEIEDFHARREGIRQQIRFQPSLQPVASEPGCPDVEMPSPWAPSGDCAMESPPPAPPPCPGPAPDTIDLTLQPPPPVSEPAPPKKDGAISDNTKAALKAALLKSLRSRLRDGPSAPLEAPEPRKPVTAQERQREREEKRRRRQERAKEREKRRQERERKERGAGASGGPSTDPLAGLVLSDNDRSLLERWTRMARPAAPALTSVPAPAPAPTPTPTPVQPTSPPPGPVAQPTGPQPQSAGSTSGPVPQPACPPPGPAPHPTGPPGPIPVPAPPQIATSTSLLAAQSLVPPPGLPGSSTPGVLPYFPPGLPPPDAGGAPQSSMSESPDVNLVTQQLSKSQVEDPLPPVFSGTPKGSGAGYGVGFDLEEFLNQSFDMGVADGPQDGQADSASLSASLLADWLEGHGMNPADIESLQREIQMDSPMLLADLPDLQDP

As to `CC[C@]1(O)CC2CN(CCc3c([nH]c4ccccc34)[C@@](C(=O)OC)(c3cc4c(cc3OC)N(C)[C@H]3[C@@](O)(C(=O)OC)[C@H](OC(C)=O)[C@]5(CC)C=CCN6CC[C@]43[C@@H]65)C2)C1` (some centres undefined), the parasite load remaining in test [1] was 45.7% (inactive) and 54.9% (inactive). Further, in test [1], the viability is 113% and 91%. In test [2], the red/green cell ratio (normalised) is 1.24 (inactive). Further, the normalised cell number in test [2] (setting [13]) came to 0.16; in [2] (setting [14]), 0.2. The AC50 in test [3] was 20.9 nM (active); in test [4], 14.8 nM (active); in test [5], 46.8 nM (active). Moreover, the fold change in test [6] (setting [15]) is 1.13 (inactive) and 1.04 (inactive); in [6] (setting [16]), 2.66 and 1.23. For the same compound, the cell count is 1730 and 1930 in [6] (setting [17]); 1530 and 1860 in test [6] (setting [18]). Besides, the z-score in test [7] (setting [19]) is -2.11 (inactive); in test [7] (setting [20]) it was 1.21; in test [8] it was -1.85 (inactive).

With `COC1=C(OC)C(=O)C(C/C=C(\C)CC/C=C(\C)CC/C=C(\C)CC/C=C(/C)CC/C=C(\C)CC/C=C(\C)CC/C=C(\C)CC/C=C(\C)CC/C=C(\C)CCC=C(C)C)=C(C)C1=O`, the red/green cell ratio (normalised) in test [2] was 1.1 (inactive). The normalised cell number came out at 0.97 in test [2] (setting [13]) and 1.06 in [2] (setting [14]). Besides, the call in test [4] and in [5] was inactive. In [9], the luciferase signal was 80 AU (inactive).

Turning to `CN[C@@H]1[C@H](O[C@H]2[C@H](O[C@@H]3[C@@H](O)[C@H](O)[C@@H](N=C(N)N)[C@H](O)[C@H]3N=C(N)N)O[C@@H](C)[C@]2(O)C=O)O[C@@H](CO)[C@H](O)[C@H]1O`, the survival in test [10] was 20.6 (inactive). In addition, the parasite load remaining in test [1] is 51.2% (inactive) and 45.6% (inactive) and 35.8% (inactive). The viability in test [1] was 118% and 97.5% and 75%. The red/green cell ratio (normalised) in test [2] is 0.77 (inactive). Besides, the normalised cell number in test [2] (setting [13]) is 1.28; in test [2] (setting [14]), 0.98. The compound was called inactive in test [3], in [4] and in [5]. The fold change in [6] (setting [15]) is 0.935 (inactive) and 0.903 (inactive); in test [6] (setting [16]), 0.998 and 1.43. Moreover, the cell count in test [6] (setting [17]) was 7810 and 9380; in test [6] (setting [18]), 8360 and 10400. Also, the z-score was -0.628 (inactive) and -0.564 (inactive) in test [7] (setting [19]); -0.384 and -1.54 in [7] (setting [20]); -0.095 (inactive) in test [8].

`COC(=O)/C=C/C(=O)OC`: the red/green cell ratio (normalised) in [2] is 1.23 (inactive). Besides, the results for the normalised cell number in test [2] (setting [13]) and in test [2] (setting [14]) were 0.84 and 1.04, respectively. In addition, the compound was called inactive in [3], in [4] and in [5]. The results for the fold change in [6] (setting [15]) and in [6] (setting [16]) were 0.976 (inactive) and 1.01, respectively. Also, the cell count in test [6] (setting [17]) came out at 7550; in test [6] (setting [18]) it was 7740. Moreover, in test [11], the remaining NAD was 10 nM (inactive).

For `Nc1nc(F)nc2c1ncn2[C@@H]1O[C@H](COP(=O)(O)O)[C@@H](O)[C@@H]1O`, the parasite load remaining in test [1] was 22.2% (inactive). The viability in test [1] is 105%; in [12] (at 0.000305 µM, OCI-C5x cells, with rucaparib 10 µM, 100% = cells with rucaparib alone) it was 107% (inactive); in test [12] (at 0.000305 µM, OCI-C5x cells, without rucaparib), 110% (inactive); in [12] (at 0.000305 µM, OCI-P5x cells, with rucaparib 20 µM, 100% = cells with rucaparib alone), 111% (inactive); in [12] (at 0.000305 µM, OCI-P5x cells, without rucaparib) it was 109% (inactive); in test [12] (at 0.00122 µM, OCI-C5x cells, with rucaparib 10 µM, 100% = cells with rucaparib alone) it was 107% (inactive). For the same compound, the viability in [12] (at 0.00122 µM, OCI-C5x cells, without rucaparib) was 109% (inactive); in [12] (at 0.00122 µM, OCI-P5x cells, with rucaparib 20 µM, 100% = cells with rucaparib alone), 106% (inactive); in test [12] (at 0.00122 µM, OCI-P5x cells, without rucaparib), 109% (inactive); in test [12] (at 0.00488 µM, OCI-C5x cells, with rucaparib 10 µM, 100% = cells with rucaparib alone), 105% (inactive); in [12] (at 0.00488 µM, OCI-C5x cells, without rucaparib), 111% (inactive); in [12] (at 0.00488 µM, OCI-P5x cells, with rucaparib 20 µM, 100% = cells with rucaparib alone), 107% (inactive). Besides, the viability in test [12] (at 0.00488 µM, OCI-P5x cells, without rucaparib) was 110% (inactive); in test [12] (at 0.0195 µM, OCI-C5x cells, with rucaparib 10 µM, 100% = cells with rucaparib alone), 97% (active); in test [12] (at 0.0195 µM, OCI-C5x cells, without rucaparib), 111% (inactive); in test [12] (at 0.0195 µM, OCI-P5x cells, with rucaparib 20 µM, 100% = cells with rucaparib alone), 109% (inactive); in test [12] (at 0.0195 µM, OCI-P5x cells, without rucaparib), 108% (inactive); in test [12] (at 0.0781 µM, OCI-C5x cells, with rucaparib 10 µM, 100% = cells with rucaparib alone), 101% (inactive). In addition, the viability is 112% (inactive) in test [12] (at 0.0781 µM, OCI-C5x cells, without rucaparib); 109% (inactive) in test [12] (at 0.0781 µM, OCI-P5x cells, with rucaparib 20 µM, 100% = cells with rucaparib alone); 110% (inactive) in test [12] (at 0.0781 µM, OCI-P5x cells, without rucaparib); 87.1% (active) in test [12] (at 0.313 µM, OCI-C5x cells, with rucaparib 10 µM, 100% = cells with rucaparib alone); 98.3% (active) in test [12] (at 0.313 µM, OCI-C5x cells, without rucaparib); 106% (inactive) in test [12] (at 0.313 µM, OCI-P5x cells, with rucaparib 20 µM, 100% = cells with rucaparib alone). Also, the viability in test [12] (at 0.313 µM, OCI-P5x cells, without rucaparib) was 107% (inactive); in [12] (at 1.25 µM, OCI-C5x cells, with rucaparib 10 µM, 100% = cells with rucaparib alone) it was 82.9% (active); in test [12] (at 1.25 µM, OCI-C5x cells, without rucaparib), 78% (active); in test [12] (at 1.25 µM, OCI-P5x cells, with rucaparib 20 µM, 100% = cells with rucaparib alone), 114% (inactive); in test [12] (at 1.25 µM, OCI-P5x cells, without rucaparib), 111% (inactive); in [12] (at 5 µM, OCI-C5x cells, with rucaparib 10 µM, 100% = cells with rucaparib alone), 58.5% (active). Besides, the viability was 59.8% (active) in [12] (at 5 µM, OCI-C5x cells, without rucaparib); 106% (inactive) in test [12] (at 5 µM, OCI-P5x cells, with rucaparib 20 µM, 100% = cells with rucaparib alone); 78.1% (active) in [12] (at 5 µM, OCI-P5x cells, without rucaparib). For the same compound, the red/green cell ratio (normalised) in test [2] is 1.06 (inactive). Besides, the normalised cell number in test [2] (setting [13]) was found to be 0.86; in [2] (setting [14]) it was 0.92. In addition, the AC50 in [3] was 18600 nM (active). The compound was called inactive in [4] and in test [5]. Further, the fold change in test [6] (setting [15]) was 1.07 (inactive); in test [6] (setting [16]) it was 1.01. The cell count in [6] (setting [17]) is 1570; in test [6] (setting [18]) it was 1470. The remaining NAD in [11] was 10 nM (inactive). Also, in test [9], the luciferase signal was 52 AU (inactive).
